# Data: the supplement of paper PMC4466140
# Target: AgAbp1
# Experiment: SPOT peptide array binding signal intensity (averaged, normalized) (arbitrary units (background-subtracted, floor 0; scale differs between SH3 domains)); higher = stronger binding of the SH3 domain to the peptide
# Procedure: (§1)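 GST-tagged SH3 domains from S. cerevisiae (Sc), A. gossypii (Ag), C. albicans (Ca) and S. pombe (Sp) were incubated at 10 ug/ml overnight at 4 C on cellulose SPOT membranes carrying 292 synthetic 15-mer peptides mined from the S. cerevisiae proteome (cysteines replaced by serines). Binding was detected with anti-GST antibody, HRP secondary and chemiluminescence, quantified with Genespotter, and reported as normalized spot intensities averaged over biological replicates.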
row,Binder,SPOT peptide array binding signal intensity
1,QRKSLRRPTLSKPAV,32

# Target: AgBbc1
# Experiment: as above
# Procedure: as §1
row,Binder,SPOT peptide array binding signal intensity
1,QRKSLRRPTLSKPAV,108

# Target: AgBem1-D1
# Experiment: as above
# Procedure: as §1
row,Binder,SPOT peptide array binding signal intensity
1,QRKSLRRPTLSKPAV,210

# Target: AgBzz1-D1
# Experiment: as above
# Procedure: as §1
row,Binder,SPOT peptide array binding signal intensity
1,QRKSLRRPTLSKPAV,40.5

# Target: AgBzz1-D2
# Experiment: as above
# Procedure: as §1
row,Binder,SPOT peptide array binding signal intensity
1,QRKSLRRPTLSKPAV,42

# Target: AgCyk3
# Experiment: as above
# Procedure: as §1
row,Binder,SPOT peptide array binding signal intensity
1,QRKSLRRPTLSKPAV,1

# Target: AgFus1
# Experiment: as above
# Procedure: as §1
row,Binder,SPOT peptide array binding signal intensity
1,QRKSLRRPTLSKPAV,336

# Target: AgHof1
# Experiment: as above
# Procedure: as §1
row,Binder,SPOT peptide array binding signal intensity
1,QRKSLRRPTLSKPAV,66

# Target: AgHse1
# Experiment: as above
# Procedure: as §1
row,Binder,SPOT peptide array binding signal intensity
1,QRKSLRRPTLSKPAV,244

# Target: AgLsb1
# Experiment: as above
# Procedure: as §1
row,Binder,SPOT peptide array binding signal intensity
1,QRKSLRRPTLSKPAV,4.25

# Target: AgLsb4
# Experiment: as above
# Procedure: as §1
row,Binder,SPOT peptide array binding signal intensity
1,QRKSLRRPTLSKPAV,17

# Target: AgMyo5
# Experiment: as above
# Procedure: as §1
row,Binder,SPOT peptide array binding signal intensity
1,QRKSLRRPTLSKPAV,1.5

# Target: AgNbp2
# Experiment: as above
# Procedure: as §1
row,Binder,SPOT peptide array binding signal intensity
1,QRKSLRRPTLSKPAV,108

# Target: AgRvs167
# Experiment: as above
# Procedure: as §1
row,Binder,SPOT peptide array binding signal intensity
1,QRKSLRRPTLSKPAV,1.67

# Target: AgSho1
# Experiment: as above
# Procedure: as §1
row,Binder,SPOT peptide array binding signal intensity
1,QRKSLRRPTLSKPAV,10

# Target: AgSla1-D1-D2
# Experiment: as above
# Procedure: as §1
row,Binder,SPOT peptide array binding signal intensity
1,QRKSLRRPTLSKPAV,14

# Target: AgSla1-D3
# Experiment: as above
# Procedure: as §1
row,Binder,SPOT peptide array binding signal intensity
1,QRKSLRRPTLSKPAV,3.75

# Target: CaAbp1-D1
# Experiment: as above
# Procedure: as §1
row,Binder,SPOT peptide array binding signal intensity
1,QRKSLRRPTLSKPAV,272

# Target: CaAbp1-D2
# Experiment: as above
# Procedure: as §1
row,Binder,SPOT peptide array binding signal intensity
1,QRKSLRRPTLSKPAV,220

# Target: CaBbc1
# Experiment: as above
# Procedure: as §1
row,Binder,SPOT peptide array binding signal intensity
1,QRKSLRRPTLSKPAV,338

# Target: CaBem1-D1
# Experiment: as above
# Procedure: as §1
row,Binder,SPOT peptide array binding signal intensity
1,QRKSLRRPTLSKPAV,79

# Target: CaBzz1-D1
# Experiment: as above
# Procedure: as §1
row,Binder,SPOT peptide array binding signal intensity
1,QRKSLRRPTLSKPAV,78

# Target: CaBzz1-D2
# Experiment: as above
# Procedure: as §1
row,Binder,SPOT peptide array binding signal intensity
1,QRKSLRRPTLSKPAV,104

# Target: CaCyk3
# Experiment: as above
# Procedure: as §1
row,Binder,SPOT peptide array binding signal intensity
1,QRKSLRRPTLSKPAV,16.5

# Target: CaFus1
# Experiment: as above
# Procedure: as §1
row,Binder,SPOT peptide array binding signal intensity
1,QRKSLRRPTLSKPAV,298

# Target: CaHof1
# Experiment: as above
# Procedure: as §1
row,Binder,SPOT peptide array binding signal intensity
1,QRKSLRRPTLSKPAV,≤ 0

# Target: CaHse1
# Experiment: as above
# Procedure: as §1
row,Binder,SPOT peptide array binding signal intensity
1,QRKSLRRPTLSKPAV,10

# Target: CaLsb1
# Experiment: as above
# Procedure: as §1
row,Binder,SPOT peptide array binding signal intensity
1,QRKSLRRPTLSKPAV,0.5

# Target: CaLsb4
# Experiment: as above
# Procedure: as §1
row,Binder,SPOT peptide array binding signal intensity
1,QRKSLRRPTLSKPAV,89.5

# Target: CaMyo5
# Experiment: as above
# Procedure: as §1
row,Binder,SPOT peptide array binding signal intensity
1,QRKSLRRPTLSKPAV,3.5

# Target: CaNbp2
# Experiment: as above
# Procedure: as §1
row,Binder,SPOT peptide array binding signal intensity
1,QRKSLRRPTLSKPAV,319

# Target: CaRvs167
# Experiment: as above
# Procedure: as §1
row,Binder,SPOT peptide array binding signal intensity
1,QRKSLRRPTLSKPAV,17.5

# Target: CaRvs167-3
# Experiment: as above
# Procedure: as §1
row,Binder,SPOT peptide array binding signal intensity
1,QRKSLRRPTLSKPAV,5.5

# Target: CaSho1
# Experiment: as above
# Procedure: as §1
row,Binder,SPOT peptide array binding signal intensity
1,QRKSLRRPTLSKPAV,76

# Target: CaSla1-D1-D2
# Experiment: as above
# Procedure: as §1
row,Binder,SPOT peptide array binding signal intensity
1,QRKSLRRPTLSKPAV,118

# Target: CaSla1-D3
# Experiment: as above
# Procedure: as §1
row,Binder,SPOT peptide array binding signal intensity
1,QRKSLRRPTLSKPAV,≤ 0

# Target: ScAbp1
# Experiment: as above
# Procedure: as §1
row,Binder,SPOT peptide array binding signal intensity
1,QRKSLRRPTLSKPAV,52.5

# Target: ScBbc1
# Experiment: as above
# Procedure: as §1
row,Binder,SPOT peptide array binding signal intensity
1,QRKSLRRPTLSKPAV,45.8

# Target: ScBem1-D1
# Experiment: as above
# Procedure: as §1
row,Binder,SPOT peptide array binding signal intensity
1,QRKSLRRPTLSKPAV,53

# Target: ScBzz1-D1
# Experiment: as above
# Procedure: as §1
row,Binder,SPOT peptide array binding signal intensity
1,QRKSLRRPTLSKPAV,32

# Target: ScBzz1-D2
# Experiment: as above
# Procedure: as §1
row,Binder,SPOT peptide array binding signal intensity
1,QRKSLRRPTLSKPAV,43

# Target: ScCyk3
# Experiment: as above
# Procedure: as §1
row,Binder,SPOT peptide array binding signal intensity
1,QRKSLRRPTLSKPAV,17

# Target: ScFus1
# Experiment: as above
# Procedure: as §1
row,Binder,SPOT peptide array binding signal intensity
1,QRKSLRRPTLSKPAV,151

# Target: ScHof1
# Experiment: as above
# Procedure: as §1
row,Binder,SPOT peptide array binding signal intensity
1,QRKSLRRPTLSKPAV,0.5

# Target: ScHse1
# Experiment: as above
# Procedure: as §1
row,Binder,SPOT peptide array binding signal intensity
1,QRKSLRRPTLSKPAV,1190

# Target: ScLsb1
# Experiment: as above
# Procedure: as §1
row,Binder,SPOT peptide array binding signal intensity
1,QRKSLRRPTLSKPAV,4

# Target: ScLsb2
# Experiment: as above
# Procedure: as §1
row,Binder,SPOT peptide array binding signal intensity
1,QRKSLRRPTLSKPAV,6

# Target: ScLsb3
# Experiment: as above
# Procedure: as §1
row,Binder,SPOT peptide array binding signal intensity
1,QRKSLRRPTLSKPAV,356

# Target: ScLsb4
# Experiment: as above
# Procedure: as §1
row,Binder,SPOT peptide array binding signal intensity
1,QRKSLRRPTLSKPAV,10.5

# Target: ScMyo3
# Experiment: as above
# Procedure: as §1
row,Binder,SPOT peptide array binding signal intensity
1,QRKSLRRPTLSKPAV,0.5

# Target: ScMyo5
# Experiment: as above
# Procedure: as §1
row,Binder,SPOT peptide array binding signal intensity
1,QRKSLRRPTLSKPAV,1

# Target: ScNbp2
# Experiment: as above
# Procedure: as §1
row,Binder,SPOT peptide array binding signal intensity
1,QRKSLRRPTLSKPAV,183

# Target: ScPex13
# Experiment: as above
# Procedure: as §1
row,Binder,SPOT peptide array binding signal intensity
1,QRKSLRRPTLSKPAV,≤ 0

# Target: ScRvs167
# Experiment: as above
# Procedure: as §1
row,Binder,SPOT peptide array binding signal intensity
1,QRKSLRRPTLSKPAV,25

# Target: ScSho1
# Experiment: as above
# Procedure: as §1
row,Binder,SPOT peptide array binding signal intensity
1,QRKSLRRPTLSKPAV,250

# Target: ScSla1-D1-D2
# Experiment: as above
# Procedure: as §1
row,Binder,SPOT peptide array binding signal intensity
1,QRKSLRRPTLSKPAV,370

# Target: ScSla1-D3
# Experiment: as above
# Procedure: as §1
row,Binder,SPOT peptide array binding signal intensity
1,QRKSLRRPTLSKPAV,38.8

# Target: SpAbp1-D1
# Experiment: as above
# Procedure: as §1
row,Binder,SPOT peptide array binding signal intensity
1,QRKSLRRPTLSKPAV,101

# Target: SpBbc1
# Experiment: as above
# Procedure: as §1
row,Binder,SPOT peptide array binding signal intensity
1,QRKSLRRPTLSKPAV,3.5

# Target: SpBzz1-D1
# Experiment: as above
# Procedure: as §1
row,Binder,SPOT peptide array binding signal intensity
1,QRKSLRRPTLSKPAV,202

# Target: SpBzz1-D2
# Experiment: as above
# Procedure: as §1
row,Binder,SPOT peptide array binding signal intensity
1,QRKSLRRPTLSKPAV,≤ 0

# Target: SpCyk3
# Experiment: as above
# Procedure: as §1
row,Binder,SPOT peptide array binding signal intensity
1,QRKSLRRPTLSKPAV,≤ 0

# Target: SpHof1
# Experiment: as above
# Procedure: as §1
row,Binder,SPOT peptide array binding signal intensity
1,QRKSLRRPTLSKPAV,38.8

# Target: SpHof1-2
# Experiment: as above
# Procedure: as §1
row,Binder,SPOT peptide array binding signal intensity
1,QRKSLRRPTLSKPAV,6.5

# Target: SpHof1-3
# Experiment: as above
# Procedure: as §1
row,Binder,SPOT peptide array binding signal intensity
1,QRKSLRRPTLSKPAV,375

# Target: SpHse1
# Experiment: as above
# Procedure: as §1
row,Binder,SPOT peptide array binding signal intensity
1,QRKSLRRPTLSKPAV,140

# Target: SpLsb1
# Experiment: as above
# Procedure: as §1
row,Binder,SPOT peptide array binding signal intensity
1,QRKSLRRPTLSKPAV,8.75

# Target: SpLsb4
# Experiment: as above
# Procedure: as §1
row,Binder,SPOT peptide array binding signal intensity
1,QRKSLRRPTLSKPAV,99

# Target: SpMyo1
# Experiment: as above
# Procedure: as §1
row,Binder,SPOT peptide array binding signal intensity
1,QRKSLRRPTLSKPAV,7.75

# Target: SpNbp2
# Experiment: as above
# Procedure: as §1
row,Binder,SPOT peptide array binding signal intensity
1,QRKSLRRPTLSKPAV,63.5

# Target: SpPex13
# Experiment: as above
# Procedure: as §1
row,Binder,SPOT peptide array binding signal intensity
1,QRKSLRRPTLSKPAV,10

# Target: SpRvs167
# Experiment: as above
# Procedure: as §1
row,Binder,SPOT peptide array binding signal intensity
1,QRKSLRRPTLSKPAV,14.5

# Target: SpSla1-D1-D2
# Experiment: as above
# Procedure: as §1
row,Binder,SPOT peptide array binding signal intensity
1,QRKSLRRPTLSKPAV,≤ 0

# Target: SpSla1-D3
# Experiment: as above
# Procedure: as §1
row,Binder,SPOT peptide array binding signal intensity
1,QRKSLRRPTLSKPAV,1
